The whole screen tested about 52,000 compounds, of which about 4,300 (8.3%) were called active. Many of the other results were omitted from the sample, so actives are more common in it than they were. Unmarked numbers belong to inactive results. Rule as the data show it: active = survival mostly below about 52% (no sharp cut-off); inactive = mostly above about 56%.

This test has as its system DeltatarO mutant. Kind of test: growth inhibition of S. aureus wild type versus tarO mutant, primary screen, teichoic acid synthesis inhibitors, RN4220, OD600 (AID 463173). The note with it: OD600, 18 h, stronger effect = lower value, screened at 18.75 µg/mL (by protocol).
Take `COc1cc(NC(=O)Cn2nc(C(F)(F)F)c3c2CCCC3)c(OC)cc1Cl`: the survival is 78%.
The same measure for `O=C(NCCc1ccccc1)C1CCN(c2ncnc3c2nc2n3CCCCC2)CC1`: -2% (active); for `COc1cc(NC(=O)CC2C(=O)N(c3cccc(C)c3)C(=O)N2Cc2cccs2)cc(OC)c1` (stereo not drawn): 66%; for `COC(=O)C1=C(c2ccccc2)c2ccccc2S(=O)(=O)N1CC(=O)Nc1ccccc1Cl`: 37%.
The same measure for `Clc1cccc(Nc2ncnc3c2nc2n3CCCCC2)c1`: 17% (active); for `O=C(CCn1nnc2ccccc21)N1CCC(O)(c2cccc(F)c2)CC1`: 81%; for `Cc1ccc(Nc2c(-c3ccc(Br)o3)nc3ccccn23)cc1`: 112%.
The same measure for `COc1ccc(OC)c(CCNC(=O)c2ccc3[nH]c(C)c(C)c3c2)c1`: 107%.
As to `O=C(NCc1ccco1)Nc1ccccc1`, the survival was 94%.
To `Cc1ccc(CNC(=O)NCc2noc3ccc(C)cc23)cc1` belongs 47%.
To `COc1ccc(OCc2nc3ccccc3n2C(C)C)cc1` belongs 88%; to `Cc1ccc(C)c(N2CCN(C(=O)C3CCN(S(=O)(=O)c4cn(C)cn4)CC3)CC2)c1`, 64%.
To `COc1ccc(CCNC(=O)c2ccc(Cn3c(SCc4ccccc4)nc4cccnc43)cc2)cc1` belongs 92%; to `CC(C)c1ccc(-c2noc(SCC(=O)N3CCCCC3)n2)cc1`, 72%; to `CN(Cc1ccco1)S(=O)(=O)c1nnc(NC(=O)c2ccccc2Cl)s1`, 76%.
Consider `CCCn1c(=O)n(-c2cc(Cl)c(OC)cc2OC)c(=O)c2c3c(sc21)CN(C(C)=O)CC3`, for which the survival was 62%.
The same measure for `COC(=O)c1ccc(Cl)cc1NC(=O)Nc1nnc(N(C)C2CCCCC2)s1`: 81%; for `CCOC(=O)c1cc2c(=O)n3ccccc3nc2n(CC2CCCO2)c1=NC(=O)c1cc(C)cc(C)c1` (stereo not drawn): 44% (active); for `CCOc1ccc(Oc2nc(NCC(C)C)nc(N3CCOCC3)n2)nn1`: 79%.
For `CN1CCN(c2oc(-c3ccc(COc4ccc(Cl)cc4)o3)nc2C#N)CC1`, the survival is 45% (active).
The same measure for `COc1cccc(CNC(=O)c2nn(C)c3c2CS(=O)(=O)c2ccccc2-3)c1`: 74%.
To `Cc1ccc(-c2nn(CO)c(=S)o2)cc1` belongs 48% (active).
The same measure for `CCOC(=O)c1ccccc1NC(=O)c1sc2ccccc2c1Cl`: 36% (active); for `Clc1ccc(NCCC2=CCCCC2)nn1`: 84%; for `Cc1ccc(C)c(NC(=O)C(C)n2c(=O)cc(C(F)(F)F)c3c(C)nn(C)c32)c1` (stereo not drawn): 89%.
Take `Cc1ccc(NC(=O)CN2C(=O)c3ccccc3Sc3ccc(C(=O)N4CCCC4)cc32)cc1`: the survival was 76%.
Regarding `CCN(CC)CCCNC(=O)C1CCN(S(C)(=O)=O)CC1`, the survival is 85%.
The same measure for `Cc1ccc(NC(=O)Cn2cc(C(=O)C3CCCCC3)c3ccccc32)cc1`: 62%; for `CN1CCN(Cc2c(O)ccc3cc(-c4ccccc4)c(=O)oc23)CC1`: 105%; for `COc1ccccc1N1CCN(S(=O)(=O)c2ccc(F)c(C(=O)Nc3ccc(C)c(F)c3)c2)CC1`: 93%.
For the compound `COc1cccc(-c2noc(CCCC(=O)NCc3ccco3)n2)c1`, the survival was 109%.
The same measure for `Cc1ccccc1CNC(=O)c1oc2c(c1C)-c1nn(Cc3ccc(Cl)cc3)cc1CC2`: 73%; for `CCN(CC)S(=O)(=O)c1ccc2c(c1)N(CC(=O)Nc1cccc(C)c1C)C(=O)C1CCCN21` (stereo not drawn): -2% (active); for `CCOc1ccc(NC(=O)CSc2ncc3c(n2)-c2ccccc2N(Cc2ccccc2C)S3(=O)=O)cc1`: 91%.
The same measure for `CCn1c2ccccc2c2cc(NC(=O)COC)ccc21`: 43% (active); for `Cc1ccc(NC(=O)CCCn2c(=O)c3cccn3c3cccnc32)c(C)c1`: 87%; for `CCOCCc1nn2c(=O)cc(COC(=O)c3ccc(NC(=O)c4cccs4)cc3)nc2s1`: 112%.
The same measure for `Cc1ccc(Cn2c(CO)cnc2SCc2ccc(F)cc2)cc1`: 109%; for `Cc1cc(C)cc(NC(=O)Cn2c(C(F)(F)F)nc3ccccc32)c1`: 67% (active); for `CC(=O)Nc1ccc(NC(=O)C2CCN(c3c(NC(C)=O)c(C)nn3-c3ccccc3)CC2)cc1`: 67%.
Consider `O=C(CN1C(=O)COc2ccc(S(=O)(=O)Nc3ccccc3)cc21)Nc1cccc(Cl)c1`, for which the survival is 96%.
The same measure for `COCCn1c(=O)[nH]c2cc(C(=O)N3CCN(c4ccc(F)cc4)CC3)ccc2c1=O`: 70%.
To `COc1ccc(S(=O)(=O)Nc2cc(-c3cn4ccccc4n3)ccc2C)cc1` belongs 102%.
To `CCC(=O)N1CCc2cc(S(=O)(=O)CCC(=O)N3CCN(c4cccc(C)c4C)CC3)ccc21` belongs 98%; to `COc1ccc(CCC(=O)NCc2nc3cccnc3n2Cc2ccc(F)cc2)cc1`, 119%; to `Cc1ccc(C(=O)Nc2ccccc2)cc1S(=O)(=O)Nc1ccccc1`, 46% (active).
For `CCCCCn1c(-c2ccc(OC)c(OC)c2)nc2ccccc21`, the survival was 1% (active).
Turning to `Cc1ccc(Cl)cc1-n1ncc2c(N3CCC(C)CC3)ncnc21`, the survival is 128%.
The same measure for `CNC(=O)C(=O)NCC(c1ccc2c(c1)OCO2)N1CCOCC1` (stereo not drawn): 89%.
To `CC(=O)OC(COCc1ccccc1)Cn1cnc2ccccc21` (stereo not drawn) belongs 69%; to `Cc1ccc2c(=O)c(C(=O)c3ccc(F)cc3)cn(CC(=O)NCc3ccccc3)c2n1`, 82%.
The same measure for `CCCNS(=O)(=O)c1cc(-c2nnc3c4ccccc4c(C)nn23)ccc1OC`: 100%; for `CC(C)CCN1C(=O)c2ccccc2CC1(C)C(=O)NC1CCC(C)CC1` (stereo not drawn): 100%.
Consider `CCOc1ccc(NC(=O)NCCN2CCN(c3cccc(C)c3C)CC2)cc1`, for which the survival was 60%.
The same measure for `COc1ccccc1CN(Cc1ccco1)c1cnc(S(C)(=O)=O)nc1C(=O)Nc1ccccc1Cl`: 46% (active); for `CC(C)CC(=O)Nc1cccc(-c2cn3cccnc3n2)c1`: 83%; for `CSc1ccc(CCNC(=O)c2cc3c(-c4ccccc4F)nn(C)c3s2)cc1`: 55%.
The same measure for `CCn1c(=O)c2cc(C(=O)NCCc3cc(OC)ccc3OC)sc2c2ccccc21`: 34% (active).
